Assay results published in the supplement of paper PMC7156485.
“And” between values parts separate entries of the source, which are not always exact repeats. Equal values may be shown once. ± gives the standard deviation of the averaged measurements.

Columns and labels:
Details in all cases: concentration: 10 µM; 24 h
[1] = tested on: HCC1569; assay: cell number relative to DMSO (% of DMSO); higher = more cells (less growth inhibition / toxicity)
Summary of the method: (§1)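 Cells were seeded at 800 per well in 384-well plates with RPMI containing 10% FBS; both HCC1569 and TDF lines were used. Compounds were added at 10 µM for 24 h at 37 °C, in triplicate, before fixation in 3.7% formaldehyde and staining with a rabbit anti-H1.0 antibody, an AlexaFluor 647 secondary and DAPI. H1.0 nuclear intensity or cell number is reported as percent of the plate control using the median of replicates, and HCC1569 values were smoothed for positional effects.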

[2] = tested on: TDF; assay: as above
Summary of the method: as §1

[3] = tested on: TDF; assay: H1.0 immunofluorescence intensity relative to DMSO (% of DMSO); higher = stronger H1.0 induction, active = 120 or more
Summary of the method: as §1

[4] = tested on: HCC1569; assay: H1.0 immunofluorescence intensity relative to DMSO (% of DMSO); higher = stronger H1.0 induction, active = 140 or more
Summary of the method: as §1
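Throughout, for H1.0 immunofluorescence intensity relative to DMSO: TDF is a line of transformed human dermal fibroblasts of mesenchymal origin.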
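Throughout, for cell number relative to DMSO: TDF denotes transformed human dermal fibroblasts of mesenchymal origin.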

Row | SMILES | cell number [1] | cell number [2] | H1.0 immunofluorescence intensity [3] | H1.0 immunofluorescence intensity [4]
1 | CN1C(=O)C23CC4=CC=CC(O)C4N2C(=O)C1(CO)SS3 (stereo not given) [Gliotoxin] | 0.969 | 0.3 |  | 
2 | CN1C2CC(=O)CC1C(O)C2 (stereo not given) [6-Hydroxytropinone] | 103 | 111 | 88.5 (inactive) | 89.2 (inactive)
3 | CS(=O)(=O)O.O.Oc1ccc2c3c1OC1c4oc5ccccc5c4CC4(O)C(C2)N(CC2CC2)CCC314 (stereo not given) [Naltriben methanesulfonate hydrate] | 98.9 | 101 | 92.8 (inactive) | 119 (inactive)
4 | COC(=O)C(N)CCCN=C(N)N[N+](=O)[O-].Cl [NG-Nitro-L-arginine methyl ester hydrochloride] | 103 | 109 | 89.9 (inactive) | 92.5 (inactive)
5 | CCCN1CCCC(c2cccc(O)c2)C1.Cl (stereo not drawn) [R(+)-3PPP hydrochloride] | 104 | 106 | 88.2 (inactive) | 103 (inactive)
6 | CCCC[N+]1(C)C2CC(OC(=O)C(CO)c3ccccc3)CC1C1OC12 (stereo not given) [Scopolamine N-butyl] | 103 | 111 | 91.4 (inactive) | 100 (inactive)
7 | CNC1CC2OC(C)(C1OC)n1c3ccccc3c3c4c(c5c6ccccc6n2c5c31)C(=O)NC4 (stereo not given) [Staurosporine, Streptomyces sp.] | 56.3 ± 58 | 47.9 ± 67 | 149 (active) | 84.1 (inactive)
8 | C=CCc1cc(OC)c2c(c1)OCO2 [Myristicin] | 104 | 103 | 104 (inactive) | 81.5 (inactive)
9 | C=CCN1CCC23c4c5ccc(O)c4OC2C(=NNC(=O)c2ccccc2)CCC3(O)C1C5 (stereo not given) [Naloxone benzoylhydrazone] | 99.7 | 118 | 101 (inactive) | 93.3 (inactive)
10 | CC1=CC23C(=O)C(C=C(CO)C(O)C2(O)C1O)C1C(CC3C)C1(C)C (stereo not given) [Ingenol] | 102 | 107 | 94.7 (inactive) | 80 (inactive)
11 | Cl.Clc1ccc(N2CCN(Cc3c[nH]c4ncccc34)CC2)cc1 [L-745,870 hydrochloride] | 99.5 | 90.2 | 115 (inactive) | 102 (inactive)
12 | CN(C)C(=O)Oc1cc(OC(=O)N(C)C)cc(C(O)CNC(C)(C)C)c1 (stereo not given) [Bambuterol] | 101 | 112 | 93.5 (inactive) | 106 (inactive)
13 | CC(C)C1(NC(=O)C2CC3c4cccc5[nH]cc(c45)CC3N(C)C2)OC2(O)C3CCCN3C(=O)C(Cc3ccccc3)N2C1=O (stereo not given) [Dihydroergocristine] | 104 | 100 | 90.4 (inactive) | 117 (inactive)
14 | O=c1cccc2n1CC1CNCC2C1 (single isomer, unassigned; (-)) [(-)-Cytisine] | 103 | 85.2 | 102 (inactive) | 96.6 (inactive)
15 | O=C(O)C=CC(=O)O.O=C(O)C=CC(=O)O.c1ccc2nc(N3CCNCC3)ccc2c1 [Quipazine dimaleate] | 97.5 | 103 | 90 (inactive) | 112 (inactive)
16 | COc1ccc2c3c1OC1C(=O)CCC4(O)C(C2)N(CC2CC2)CCC314.Cl (single isomer, unassigned; (-)) [(-)-3-Methoxynaltrexone hydrochloride] | 104 | 109 | 88.4 (inactive) | 86.7 (inactive)
17 | COc1ccc2c(c1)C13CCCCC1C(C2)NCC3.Cl (stereo not given) [3-Methoxy-morphanin hydrochloride] | 99.1 | 107 | 97.3 (inactive) | 99.5 (inactive)
18 | CCn1cc(C(=O)[O-])c(=O)c2ccc(C)nc21.[Na+] [Nalidixic acid sodium] | 107 | 107 | 86 (inactive) | 92.4 (inactive)
19 | COc1ccc2c(c1)C13CCCCC1C(C2)N(C)CC3 (stereo not given) [Dextromethorphan] | 103 | 103 | 102 (inactive) | 107 (inactive)
20 | CCCCCCCCCCCCCCC(Br)C(=O)O (stereo not given) [2-bromohexadecanoic acid] | 109 | 107 | 91.6 (inactive) | 94.5 (inactive)
21 | CCCN1CCCC2Cc3[nH]ncc3CC21 (racemic) | 99.6 | 96.7 | 100 (inactive) | 106 (inactive)
22 | CN1CC(NS(=O)(=O)N(C)C)CC2c3cccc4c3c(cn4C)CC21.Cl (stereo not given) [Mesulergine hydrochloride] | 101 | 100 | 93.4 (inactive) | 94.2 (inactive)
23 | COc1ccc(OC)c(C(O)C(C)N)c1.Cl (stereo not given) [Methoxamine hydrochloride] | 101 | 106 | 95.2 (inactive) | 94.3 (inactive)
24 | CCCCCCCCCCCCCCCC(=O)OCC(COP(=O)([O-])OCC[N+](C)(C)C)OC(C)=O (stereo not given) | 102 | 102 | 98.7 (inactive) | 101 (inactive)

Row | SMILES | cell number [1] | cell number [2] | H1.0 immunofluorescence intensity [3] | H1.0 immunofluorescence intensity [4]
25 | NC(CCCCCP(=O)(O)O)C(=O)O (racemic) | 102 | 105 | 96.9 (inactive) | 98.4 (inactive)
26 | O=[N+]([O-])c1ccc(O[C@@H]2O[C@H](CO)[C@@H](O)[C@H](O)[C@H]2F)c([N+](=O)[O-])c1 [2,4-Dinitrophenyl 2-fluoro-2-deoxy-beta-D-glucopyranoside] | 105 | 111 | 86.5 (inactive) | 93.2 (inactive)
27 | COC1CC(CC2CCC(C)C(C(C)C(=O)[O-])O2)OC2(OC(C)(C3CCC(C)(C4OC(C5OC(O)(CO)C(C)CC5C)CC4C)O3)CC2C)C1C.[Na+] (stereo not given) [Nigericin] | 53.3 | 68.8 | 122 (active) | 183 (active)
28 | Oc1ccc2c3c1OC1C(O)CCC4(O)C(C2)N(CC2CCC2)CCC314 (stereo not given) [Nalbuphine] | 105 | 105 | 89.2 (inactive) | 104 (inactive)
29 | CC1(CO)C(O)CCC2(C)C1CCC1CC3CC12CCC3(O)CO (stereo not given) [Aphidicolin] | 79.6 | 55.2 | 108 (inactive) | 95.2 (inactive)
30 | CC12CCC3C(CCC4CC(O)CCC43C)C1CCC2=O (stereo not given) [Androsterone] | 95 | 113 | 91.7 (inactive) | 107 (inactive)
31 | C=CCN1CC(C)N(C(c2ccc(C(=O)N(CC)CC)cc2)c2cccc(OC)c2)CC1C (stereo not given) | 102 | 102 | 96.5 (inactive) | 87.8 (inactive)
32 | CC1CCC2C(C)C(=O)OC3OC4(C)CCC1C32OO4 (stereo not given) [Artemesinin] | 102 ± 2.5 | 97.4 ± 2.2 | 95.9 (inactive) | 116 (inactive)
33 | COc1cc(C(O)CN)ccc1O.Cl (racemic) | 102 | 111 | 92.5 (inactive) | 94.7 (inactive)
34 | Cl.Cl.NNCc1cccc(O)c1 [3-Hydroxybenzylhydrazine dihydrochloride] | 46.1 | 48.9 | 117 (inactive) | 104 (inactive)
35 | C#CCNC(C)Cc1ccccc1.Cl (stereo not drawn) [R-(-)-Desmethyldeprenyl hydrochloride] | 102 | 103 | 97.2 (inactive) | 90.7 (inactive)
36 | CC(=O)C1CCC2C3CCC4CC(O)CCC4(C)C3CCC12C (stereo not drawn) [5alpha-Pregnan-3alpha-ol-20-one] | 98.3 | 107 | 90.5 (inactive) | 102 (inactive)
37 | COc1ccc(CC2NCCc3cc(OC)c(OC)cc32)cc1OC.Cl (stereo not given) | 99.3 | 109 | 94.3 (inactive) | 80.5 (inactive)
38 | C[N+]1(C)C2CCC1CC(OC(=O)c1c[nH]c3ccccc13)C2.[I-] (stereo not given) [3-Tropanylindole-3-carboxylate methiodide] | 100 | 106 | 95.5 (inactive) | 114 (inactive)
39 | COc1ccccc1N1CCNCC1.Cl [1-(2-Methoxyphenyl)piperazine hydrochloride] | 105 | 113 | 96.4 (inactive) | 98.8 (inactive)
40 | C=CCN1CCC23CCCCC2C1Cc1ccc(O)cc13.O=C(O)C(O)C(O)C(=O)O (stereo not given) [Levallorphan tartrate] | 99.1 | 118 | 90.1 (inactive) | 100 (inactive)
41 | [Cl-].c1ccc2c(c1)[I+]c1ccccc1-2 [Diphenyleneiodonium chloride] | 61.4 | 34 | 123 (active) | 125 (inactive)
42 | COC1C(O)C(C)OC(OC2CCC3(C=O)C(CCC4C3CCC3(C)C(C5=CC(=O)OC5)CCC43O)C2)C1O (stereo not given) [Peruvoside] | 52.3 | 44 | 107 (inactive) | 106 (inactive)
43 | CCCCC(C)C(OC(=O)CC(CC(=O)O)C(=O)O)C(CC(C)CCCCCCC(O)CC(O)C(C)N)OC(=O)CC(CC(=O)O)C(=O)O (stereo not given) [Fumonisin B2] | 100 | 102 | 97.3 (inactive) | 89.7 (inactive)
44 | CN(C)Cc1c[nH]c2ccccc12 [Gramine] | 96.9 | 99.3 | 94.1 (inactive) | 83 (inactive)
45 | CC(C)c1cc2c(c(O)c1O)C1(C(=O)O)CCCC(C)(C)C1CC2 (stereo not given) [Carnosic acid] | 96.8 | 99.9 | 95.3 (inactive) | 103 (inactive)
46 | O=C1NC(=O)c2c1c1c3ccccc3n3c1c1c2c2ccccc2n1C1CCC3O1 | 77.9 and 77.4 | 74.9 and 76.9 | 105 (inactive) and 100 (inactive) | 126 (inactive) and 107 (inactive)
47 | CC1CC(C)C(=O)C(C(O)CC2CC(=O)NC(=O)C2)C1 (stereo not given) [Cycloheximide] | 64.3 | 41.7 | 110 (inactive) | 139 (inactive)
48 | CS(=O)CCCCN=C=S (stereo not given) [1-isothiocyanato-4-(methylsulfinyl)butane] | 99.7 | 94.9 | 93.7 (inactive) | 89.6 (inactive)
